# Reference: PubChem BioAssay AID743279 (National Center for Advancing Translational Sciences (NCATS), 2014)
# The campaign covered roughly 360,000 compounds. About 17,000 (4.7%) were called active. Roughly 5% stayed inconclusive and do not appear here. No stated cut-off is given here; in the data, active means activity change below about -50%; inconclusive means mostly about -30% to -49%; inactive means weaker than that. What follows is part of a selection rich in actives, with near analogues and random picks from the rest.
# Assay: qHTS for Inhibitors of Inflammasome Signaling: IL-1-beta AlphaLISA Primary Screen
# Settings: THP-1 LPS/ATP IL-1B secretion, 16 h; at 57.5 µM, hits give low values
# Summary of the method: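 Secreted IL-1B measured by AlphaLISA bead assay after 16 h compound exposure of THP-1 cells; compounds (final up to 57.5 uM) added 1 h before LPS (250 ng/mL) and ATP (1.25 mM) stimulation; lower signal means less secretion.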
# On the % scale 0 is the no-effect control and ±100 the full control effect.
row,Structure (SMILES),activity change
1,CCn1ccnc1CN1CCCC(C(=O)c2ccc3c4c(cccc24)CC3)C1 (stereo unspecified),-69.4% (active)
2,O=C(NCCCn1ccnc1)c1ccccc1F,8.56% (inactive)
3,COc1ccc(/C=C/C(=O)OCC(=O)Nc2cccc(Oc3ccccc3)c2)c(OC)c1,-2.25% (inactive)
4,COC(C/C=C/C(=O)[C@@H](C)OCc1ccccc1)OC,-95.4% (active)
5,O=C1c2ccccc2C(c2nc3ccccc3[nH]2)N1c1ccccc1 (stereo unspecified),81% (inactive)
6,Cc1c(C#N)c(NC(=O)c2ccccc2)n(Cc2ccccc2)c1C,-78.4% (active)
7,COc1ccc(-c2nnc(SC(=O)N3c4ccccc4Sc4ccccc43)o2)cc1,-101% (active)
8,C#Cc1cc(N2CCN(C(=O)c3ccoc3)CC2)n2nc(-c3cccc(Cl)c3)cc2n1,-109% (active)
9,CCCn1c(N)c(C(=O)CSc2nnc(Cc3cccs3)n2C2CC2)c(=O)[nH]c1=O,-3.66% (inactive)
10,O=C(c1ccc2nc(N3CCOCC3)sc2c1)N1CCN(c2ccc(Cl)cc2)CC1,1.67% (inactive)
11,Oc1ccc(-n2nnnc2SCc2c(F)cccc2Cl)cc1,-11.4% (inactive)
12,CCc1nnc(NC(=O)c2ccco2)s1,10% (inactive)
13,CC(=O)Nc1cc(-c2ccccc2F)cn2c(-c3cccc(C(F)(F)F)c3)cnc12,-13.7% (inactive)
14,COCCn1c(SCC(=O)Nc2ccc(F)cc2F)nc2c(c1=O)SCC2,18.2% (inactive)
15,CSc1ccccc1-c1nnc(-c2ccc(Cl)cc2)o1,-6.95% (inactive)
16,Cc1nn(-c2ccccc2)c(C)c1/C=C/C(=O)OC(C)C(N)=O (stereo unspecified),9.76% (inactive)
17,O=C1CCC(=O)N(O)CCCCCNC(=O)CCC(=O)N(O)CCCCCNC(=O)CCC(=O)N(O)CCCCCN1,38.7% (inactive)
18,Cc1ccc(CS(=O)(=O)c2ncc(Cl)c(C(=O)Nc3nnc(C)s3)n2)cc1,-57.1% (active)
19,Cc1ccc(Nc2ccccc2N)cc1,-70% (active)
20,CCc1ccccc1NC(=O)CSc1nnc([C@@H](NC(=O)OC(C)(C)C)C(C)C)o1,11.8% (inactive)
21,Cc1nccn1-c1ccc(NC(=O)[C@H]2O[C@@H](n3ccc(=O)[nH]c3=O)[C@H](O)[C@@H]2O)cc1,20.2% (inactive)
22,COc1ccc(C(=O)C(C)OC(=O)c2cccc(S(=O)(=O)Nc3c(C)n(C)n(-c4ccccc4)c3=O)c2)cc1 (stereo unspecified),-73.2% (active)
23,Cc1cccc(NC(=O)CSc2nc3[nH]ncc3c(=O)[nH]2)c1,9.71% (inactive)

row,Structure (SMILES),activity change
1,CN1CCN(c2ccncc2S(=O)(=O)N2CCCC2)CC1,21.6% (inactive)
2,O=C1NC(O)CCN1C1CC(O)C(CO)O1 (stereo unspecified),0% (inactive)
3,CCOC(=O)[C@]12CCC=C1N(Cc1cccc3ccccc13)C(=O)[C@H](CC(=O)NCc1cccc(C(F)(F)F)c1)C2,-21.1% (inactive)
4,O=C1c2ccccc2C(=O)C1C(=O)C1CC1,8.56% (inactive)
5,Cc1nn(-c2ccccc2)c(C)c1NC(=O)CCl,-95% (active)
6,O=[N+]([O-])c1ccc(C=NN=Cc2ccc([N+](=O)[O-])cc2)cc1,-8.06% (inactive)
7,Cc1cc(C)c2cc(C#N)c(N3CCNCC3)nc2c1,-29.2% (inactive)
8,COc1ccc(CN(C)C(=O)Cc2ccsc2)c(OC)c1OC,40.4% (inactive)
9,CC(=O)OC(C)C[N+](C)(C)C (stereo unspecified),-70.2% (active)
10,CCCC(=O)N1CCC1(C)C(=O)Nc1ccc(-n2cncn2)cc1 (stereo unspecified),0.196% (inactive)
11,CCCS(=O)(=O)Nc1ccc(-c2cn3c(n2)SCC3)cc1,-1.84% (inactive)
12,Cc1cc(OC(=O)c2ccccc2)c([N+](=O)[O-])c(=O)[nH]1,-9.86% (inactive)
13,CCCCn1c(N)c(N(CC(C)C)C(=O)c2cnc(C)cn2)c(=O)[nH]c1=O,-2.8% (inactive)
14,O=C(Nc1cccc(F)c1)N1C2CCC1CC(O)(c1cccnc1)C2 (stereo unspecified),31.6% (inactive)
15,COc1cc(NC(=O)c2[nH]cnc2C(N)=O)cc(C(=O)Nc2cccc(C(F)(F)F)c2)c1,-16% (inactive)
16,CSc1ncccc1C(=O)N1CCCC(Nc2ccc(F)c(F)c2)C1 (stereo unspecified),43.2% (inactive)
17,COc1ccc(-c2ccc(CN3C(CC(C)C)C(=O)N(Cc4cn(CC5CCCCC5)nn4)CCS3(=O)=O)cc2)cn1 (stereo unspecified),-12.3% (inactive)
18,Cc1ccc(N2CCN(c3ccc([N+](=O)[O-])cn3)CC2)c(C)c1,-8.34% (inactive)
19,CC(=O)NC(CC(=O)Nc1nc(-c2ccccc2)c(C(C)=O)s1)c1ccccc1 (stereo unspecified),-10.6% (inactive)
20,O=[N+]([O-])c1cccc(/C=N/Nc2ncc(Br)cn2)c1,-8.3% (inactive)
21,COc1ccc(NC(=O)c2cc(=O)[nH]c3ccccc23)cc1S(=O)(=O)N1CCOCC1,-13.1% (inactive)
22,COc1ccc(C(=O)CCC(=O)Nc2cccnc2)c(OC)c1,-9.85% (inactive)
23,C=CCn1c(Cn2nnc3ccccc32)nnc1SCC(=O)N/N=C/c1cc(Br)cc(OC)c1O,1% (inactive)

row,Structure (SMILES),activity change
1,O=C(CSc1cccc[n+]1[O-])c1ccc(Cl)cc1,-5.03% (inactive)
2,COc1cc(/C=C(\C#N)c2nc3ccccc3[nH]2)ccc1O,-65.7% (active)
3,CCCS(=O)(=O)NC(=O)C1(C)CCCN(C(=O)c2ccnc(Cl)c2)C1 (stereo unspecified),15.3% (inactive)
4,CNC(=O)c1csc(-c2ccccc2)n1,-4.77% (inactive)
5,COc1ccc(NC(=O)CN2C(=O)NC(C)(c3ccccc3)C2=O)cn1 (stereo unspecified),12.7% (inactive)
6,CC(=O)c1c(N2CCOCC2)nc(=S)n(-c2cc(C)ccc2C)c1C,-14.3% (inactive)
7,CC(C)C[C@@H](CO)N1CCN(Cc2ccc(O)cc2)CCC1=O,0% (inactive)
8,FC(F)(F)Oc1ccc(NC(=S)NCc2ccccc2)cc1,-95% (active)
9,COCC1CCCCN1C(=O)c1cc(COc2ccc(C)c(C)c2)on1 (stereo unspecified),22.6% (inactive)
10,COc1cc2c(cc1OC)C(/C=C/c1ccco1)=NCC2,-75.5% (active)
11,COc1ccc(-c2[nH][nH]c(=O)c2NC(=O)c2ccc([N+](=O)[O-])cc2)cc1,16% (inactive)
12,CC(C)(C)C(=O)N1CCC[C@@]1(CO)C(=O)O,1.41% (inactive)
13,C=C1C(=O)OC2C1CCC(C)=CCCC1(C)OC21 (stereo unspecified),-113% (active)
14,C/C=C/c1ccc(OCC(O)CN2CCCCCCC2)c(OC)c1 (stereo unspecified),-53.6% (active)
15,Nc1cccc(OCCCCCOc2cccc(N)c2)c1,-27.6% (inactive)
16,N/C(Cc1ccc([N+](=O)[O-])cc1)=N\OC(=O)COc1ccc2ccccc2c1,-59.9% (active)
17,CC(C)c1cc(C(=O)NC2CCCCCC2)c2ccccc2n1,0.331% (inactive)
18,COc1ccc(-n2cnnc2SCC(=O)Nc2cccc(S(N)(=O)=O)c2)cc1,23.2% (inactive)
19,Cc1cccc(C)c1NC(=O)C(Cl)C(=O)c1ccccc1 (stereo unspecified),-95.8% (active)
20,O=C(NCCc1ccccn1)c1cc(C(=O)C2CCCCC2)c[nH]1,3.93% (inactive)
21,CCOc1ccc(CCN2C(=O)C(=O)N([C@@H](Cc3ccc(O)cc3)CN3CCC[C@H]3CN3C(=O)C(=O)NC[C@@H]3CC(C)C)C[C@@H]2Cc2ccccc2)cc1,13.9% (inactive)
22,COC(=O)c1ccc(Oc2nc(Nc3ccc(F)cc3)nc(N3CCCC3)n2)cc1,-60.2% (active)
23,Cc1[nH]c2ccccc2c1/C=C(/C#N)C(=O)NC(C)C,-99.8% (active)

row,Structure (SMILES),activity change
1,C[C@H]1CN([C@@H](C)CO)S(=O)(=O)c2ccc(-c3cccc(F)c3)cc2O[C@@H]1CN(C)C,-2.69% (inactive)
2,COc1ccccc1CN1CCN(C(c2ccccc2)c2ccccc2)CC1,-16.2% (inactive)
3,CCCCNC1(C#N)CCN(Cc2ccccc2)CC1,9.53% (inactive)
4,O=C(C[C@H]1C[C@H]2c3cc(NS(=O)(=O)c4ccc(F)cc4)ccc3O[C@H]2[C@H](CO)O1)NCc1cc(F)ccc1F,9.17% (inactive)
5,Cc1noc(C)c1COc1ccc(C(=O)NCCOc2ccccc2)cc1,-10.6% (inactive)
6,O=C(CCN1C(=O)c2ccccc2C1=O)C1=NN[C@@H]2C(=O)N(c3ccc(F)cc3)C(=O)[C@H]12,5.83% (inactive)
7,CCN1CCN(C(=O)N(Cc2ccc(Cl)cc2)S(=O)(=O)c2ccc(C)cc2)CC1,-3.62% (inactive)
8,CCc1ccc2c(c1)NC(=O)C2(C)Cc1ccc(OC(F)(F)F)cc1 (stereo unspecified),-20.9% (inactive)
9,CCOC(=O)c1cccc(NC(=O)CCn2nnc3ccccc32)c1,-9.21% (inactive)
10,Cc1cccc(C2c3c(n(C)c(=O)n(C)c3=O)N=C3c4ccccc4C(=O)C32)c1 (stereo unspecified),13.5% (inactive)
11,Cc1sc2ccccc2c1CNC[C@H]1O[C@@H](n2ccc(=O)[nH]c2=O)[C@H](O)[C@@H]1O,-9.54% (inactive)
12,CC(=O)NC(c1ccccc1)c1nc(-c2cccc(C(C)C)c2)cs1 (stereo unspecified),-14.5% (inactive)
13,CC(=O)Nc1c(-c2ccc(C)cc2)nc2ccc(Cl)cn12,13.6% (inactive)
14,C#CCOCCOCCOCCNc1nc(N2CCN(C(=O)Cn3cc(CCCCN)nn3)CC2)nc(N2CCN(C(=O)[C@H](CCCCN)n3cc(CCC(=O)O)nn3)CC2)n1,58.3% (inactive)
15,CCOC(=O)c1nnn(-c2nc(OC)nc(N(C)C)n2)c1-c1ccccc1,44.9% (inactive)
16,C=CC[C@H](CC(=O)N(CCO)Cc1ccccc1)C(=O)N[C@@H](COC(=O)[C@@H](CC=C)Cc1ccc(F)cc1)Cc1ccccc1,-67.6% (active)
17,Cc1ccccc1NC(=O)Cc1nc(COC(=O)C(C)(C)Oc2ccc(Cl)cc2)cs1,17% (inactive)
18,CCN(CCCNC(=O)CCn1c(=O)[nH]c2ccsc2c1=O)c1ccccc1,-7.98% (inactive)
19,COc1ccc(-c2csc3nc(-c4ccccc4F)oc(=O)c23)cc1OC,-84.4% (active)
20,Cc1ccc(S(=O)(=O)N2CCOCC2)cc1NC(=O)CSc1nnc(N)s1,18.9% (inactive)
21,CN1CCN(C(=O)C2=C[C@H](c3ccc4c(c3)OCO4)C[C@H](OCc3ccc(CO)cc3)O2)CC1,-10.6% (inactive)
22,O=C(CC[C@H]1O[C@@H](n2ccc(=O)[nH]c2=O)[C@H](O)[C@@H]1O)N[C@H](Cc1ccccc1)C(=O)NCCCN1CCCC1=O,15.8% (inactive)
